Screening data: PubChem, National Center for Advancing Translational Sciences (NCATS)
Sfp PPTase inh = qHTS Assay for Inhibitors of Bacillus subtilis Sfp phosphopantetheinyl transferase (PPTase); 4'-phosphopantetheinyl transferase ffp (Bacillus subtilis), Q9F4F7; Biochemical Sfp PPTase activity, qHTS; Potency, µM, for inactives: largest response in the series, negative = inhibition, most hits filed as inhibitors; hit rate 3.5% among 310,000;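 note: the enzyme is Sfp with the accession as filed and its product quenches rhodamine fluorescence; 0% = enzyme reaction without inhibitor and -100% = no enzyme wells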
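Fluorescence-quenching assay: 15 nM Sfp-PPTase preincubated 15 min at room temperature with compound, then 5 uM rhodamine-CoA and 12.5 uM BHQ-2-labelled YbbR peptide added. Fluorescence (ex 525/em 598 nm) read at start and after 30 min; difference gives rate.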
Epigenetic reg = Quantitative High-Throughput Screen for Regulators of Epigenetic Control; murine LDR cells, GFP reporter derepression, 30 h; Potency, µM (top dose mostly 53.9 µM), for the others: at the top dose GFP activation, hits mostly activators; hit rate 0.2% among 280,000; AID 1865, 2009; note: % of control where 0% means no effect; nearly all actives have a fitted effect of over 60% in size
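GFP-positive cell count by laser-scanning cytometry (objects 20–120 um) after 30 h, 37 C compound exposure of murine LDR cells; reporter is CMV-GFP integrated at a silenced locus, inducible by HDAC or DNMT inhibitors.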
IMPase Li inh = qHTS Assay for Identifying the Cell-Membrane Permeable IMPase Inhibitors: Potentiation with Lithium. Potency, µM (highest dose often 59.4 µM), inactives show top-dose activity, negative = IMPase inhibition, most hits filed as inhibitors. CHO-M1 cells, IP1 TR-FRET (IP-One), carbachol + lithium. AID 1457, 2008. hit rate 0.35% among 210,000;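 note: IP1 builds up when IMPase is blocked and the TR-FRET signal falls; plate controls were basal vehicle for no effect and high inhibitor control for full effect; nearly all actives have a fitted effect of over 50% in size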
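Steps: plate 2000 CHO-M1 cells per well and culture 16–30 h; add compound and lithium; incubate 30 min, 37C; add d2-IP1 tracer and Eu cryptate anti-IP1 antibody in lysis buffer; read after 10 min at room temperature.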
NPSR antag = qHTS Assay for Antagonists of the Neuropeptide S Receptor: cAMP Signal Transduction | CHO-NPSR cells, cAMP TR-FRET, antagonist mode | Potency, µM (highest dose often 38.3 µM), for inactives: at the top dose activity change, negative = inhibition, actives largely listed as inhibitors | hit rate 1% among 220,000 | AID 1461, 2008 | Q6W5P4; note: % is set by controls: 0 for no effect and ±100 for the full control effect; nearly all actives have a fitted effect of over 50% in size
KDM4E inh = qHTS Assay for Inhibitors of Human Jumonji Domain Containing 2E (JMJD2E); AID 2147, 2009; JMJD2E catalytic domain, FDH-coupled NADH fluorescence (FDH is formaldehyde dehydrogenase); Lysine-specific demethylase 4E (Homo sapiens), B2RXH2; hit rate 1.6% among 230,000; Potency, µM (titrated, usually from 57.1 µM), for inactives: at the top dose activity change, negative = inhibition, usual class: inhibitors; active = well fitted inhibition curve with a large enough effect, not every such curve was filed as active; inconclusive = small, poorly fitted or top-dose-only effect, or another doubt; inactive = no such curve, though single readings can be large or run the other way;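 note: 0% = wells with enzyme and -100% = buffer wells without enzyme; nearly all actives have a fitted effect of over 50% in size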
KAT2A inh = qHTS Assay for Inhibitors of GCN5L2; AID 504327, 2011; Potency, µM (series often up to 58.9 µM), without a hit: top-dose activity change, negative = inhibition, actives largely listed as inhibitors; hit rate 0.21% among 390,000; GCN5L2 HAT assay, ThioGlo1 CoA-SH fluorescence; note: % is set by controls: 0 for no effect and ±100 for the full control effect
Target sequence (Q92830 whole entry, looked up): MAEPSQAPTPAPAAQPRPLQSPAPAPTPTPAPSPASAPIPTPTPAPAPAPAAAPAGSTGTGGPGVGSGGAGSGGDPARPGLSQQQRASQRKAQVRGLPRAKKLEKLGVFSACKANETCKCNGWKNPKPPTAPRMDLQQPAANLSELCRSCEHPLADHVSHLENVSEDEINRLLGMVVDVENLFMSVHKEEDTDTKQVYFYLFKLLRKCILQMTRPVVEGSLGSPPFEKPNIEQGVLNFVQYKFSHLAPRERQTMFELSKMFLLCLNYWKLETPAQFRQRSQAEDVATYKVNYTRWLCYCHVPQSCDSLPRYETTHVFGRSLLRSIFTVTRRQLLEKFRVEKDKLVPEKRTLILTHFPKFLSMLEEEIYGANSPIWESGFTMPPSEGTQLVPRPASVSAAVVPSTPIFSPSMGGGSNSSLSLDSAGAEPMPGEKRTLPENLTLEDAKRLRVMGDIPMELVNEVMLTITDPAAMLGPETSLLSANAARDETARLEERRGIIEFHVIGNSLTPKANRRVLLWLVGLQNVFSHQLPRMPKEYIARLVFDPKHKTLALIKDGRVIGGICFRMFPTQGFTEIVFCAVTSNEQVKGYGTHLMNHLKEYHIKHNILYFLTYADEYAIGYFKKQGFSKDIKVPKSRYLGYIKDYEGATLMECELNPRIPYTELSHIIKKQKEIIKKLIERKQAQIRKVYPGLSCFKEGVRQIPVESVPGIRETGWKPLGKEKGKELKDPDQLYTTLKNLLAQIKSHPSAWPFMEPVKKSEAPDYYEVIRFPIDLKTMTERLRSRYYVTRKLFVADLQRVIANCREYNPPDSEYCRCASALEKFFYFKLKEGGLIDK
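ThioGlo1-coupled HAT assay: 20nM GCN5L2, 70uM acetyl-CoA, 75uM H3(1-25) peptide, pH 7.5. Fluorescence read at 340/540nm at start and after 20 min at room temperature.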
Numbers without * were called inactive; ? = inconclusive; . = not tested or not shown; [ ] = dose if it differs, or a comment. The list is not random: actives were taken first. Their share in the collection is about 3.6%. Unless noted, calls come from the whole dose curve; as a rule, active = well fitted curve in the direction sought with a large enough effect; inconclusive = small, poorly fitted or top-dose-only effect, or another doubt; inactive = no such curve, though single readings can be large; an effect the other way counts as inactive or inconclusive. Potency is the fitted concentration of half-maximal effect.

SMILES	Sfp PPTase inh	Epigenetic reg	IMPase Li inh	NPSR antag	KDM4E inh	KAT2A inh
COc1ccc(Cl)cc1NC(=O)c1cc(S(=O)(=O)N(C)Cc2ccccc2)ccc1F	.	3%	.	.	.	-6%
COC(=O)NC(c1ccccc1)c1c[nH]c2ccccc12 (stereo unspecified)	9%	-1%	2%	.	12%	.
COc1ccc(OC)c(NC(=O)c2ccc3nc(C(C)C)oc3c2)c1	.	13%	.	.	.	-8%
CN(C)C(=O)c1ccc(-c2cncnc2NCc2ccccc2)cc1	14%	.	-4%	.	.	-27%
Cc1ccc(NC(=O)c2c(C)oc3nc(C)nc(N4CCCC4)c23)c(C)c1	.	0%	.	.	.	-1%
Cc1ccsc1C1NC(=O)c2c(sc3c2CCCC3)N1 (stereo unspecified)	45µM*	2%	1%	3%[46.1 µM]	?	-4%
CON(C)C(=O)c1nnc2c3ccccc3n(S(=O)(=O)c3ccc(C)cc3)c2n1	17%	1%[10.1 µM]	.	.	.	.
S=c1[nH]nc(-c2cccs2)n1/N=C/c1cn(-c2ccccc2)nc1-c1ccccc1	-1%	-1%	.	-22%	3%	-7%
O=C(Nc1ccc(F)cc1)Nc1ccc(N2CCCC2)c(S(=O)(=O)Nc2ccccc2Cl)c1	20%	6%	14%	10µM*	22µM*	-12%
Cc1cc(C)c2c(=O)n(CC(=O)N3CCC(Cc4ccccc4)CC3)sc2n1	7.9µM*	?	4%	-26%	?	2%
Nc1ccc2nc(-c3cccc(-c4nc5ccc(N)cc5[nH]4)n3)[nH]c2c1	32µM*	.	.	.	.	-8%
NC(=O)c1c(NC(NC(=O)c2ccco2)C(=O)c2ccc(Cl)cc2)sc2c1CCCC2 (stereo unspecified)	56µM*	-7%	3%[38.3 µM]	-30%[46.1 µM]	?	-9%
Cc1cnc(CNc2ccnc(-c3ccoc3)n2)cn1	?	.	7%	.	.	-8%
O=C(NC(=S)Nc1cccc2ncccc12)c1ccco1	-30%	?	-2%	-6%	6%	17%
C/C=C(/C)C(=O)O[C@H]1C[C@@]2(C)O[C@H]2[C@@H](OC(C)=O)C2(C)CC[C@@](O)(C(C)C)C12 (stereo partly specified)	18%	.	.	.	.	5%
O=C(O)C1CC(C2CCCCN2)CN2CCCCC12 (stereo unspecified)	7%	-2%	-3%	.	-1%	-5%
N#Cc1c(SCC(=O)Nc2nncs2)sc2c(O)cc(=O)[nH]c12	14µM*	.	.	.	.	?
Cc1[nH]c(-c2ccco2)nc1C(=O)O	79µM*	0%	-6%[38.3 µM]	-4%[46.1 µM]	-25%	-13%
COc1ccc(Cl)cc1NC(=O)c1ccc2c(c1)CCCN2S(C)(=O)=O	.	-2%	.	.	.	-13%
CCCCC(=O)NC(=S)Nc1nnn(CCC)n1	14µM*	0%	-12%	-43%	-1%	-18%
Cc1ccc(-c2ccc(/C=C3/NC(=O)NC3=O)o2)cc1[N+](=O)[O-]	?	-2%	14%	-23%	-2%	-13%
O=C(N/N=C/c1cccs1)c1[nH]ncc1Br	13%	.	.	.	.	-3%
COc1ccc(C2CC(=O)N3CN(c4ccc(C)c(Cl)c4)CSC3=C2C#N)cc1OC (stereo unspecified)	7.1µM*	2%	?	-9%[46.1 µM]	13µM*	?
CSCC[C@H](N)C(=O)N[C@@H](C)C(=O)NCC(=O)N[C@@H](CCCN=C(N)N)C(=O)N[C@@H](CO)C(=O)NCC(=O)N[C@@H](CC(=O)O)C(=O)N[C@@H](CO)C(=O)N[C@@H](CC(=O)O)C(=O)N[C@@H](CCC(=O)O)C(=O)N[C@@H](CC(=O)O)C(=O)N[C@@H](CC(C)C)C(=O)N[C@@H](CC(C)C)C(=O)N[C@@H](CCCCN)C(=O)N[C@@H](C)C(=O)N[C@H](C(=O)O)C(C)C	-1%	.	.	.	.	47%
C[N+]1(C)[C@@H]2CC(OC(=O)C(O)(c3cccs3)c3cccs3)C[C@H]1[C@@H]1O[C@@H]12 (stereo partly specified)	7%	.	.	.	.	4%
SMILES	Sfp PPTase inh	Epigenetic reg	IMPase Li inh	NPSR antag	KDM4E inh	KAT2A inh
O=C(c1ccco1)[C@@H]1[C@@H]2C(=O)N(c3ccc(F)cc3)C(=O)[C@@H]2[C@H]2C=Cc3ccccc3N21	50µM*	-1%	-2%	-36%	-17%	-3%
OCC1O[C@H]([S-])[C@H](O)[C@@H](O)[C@@H]1O.[Au+] (stereo partly specified)	.	.	.	.	.	117%
C[C@H]1Cc2c(-c3ccccc3)nc3c(c2CO1)CN(C(=O)NCc1ccco1)CC3	-26%	.	1%	.	6%[11.4 µM]	.
COc1ccc(-c2nc3cnc(Oc4cccc(Cl)c4)nc3n(CCC#N)c2=O)cc1	8%	.	5µM*	.	.	-5%
Cc1cc(N/N=C/c2ccccc2Br)nc2ccccc12	?	-1%	19%	-30%	-23%	-1%
CCOC(=O)Cn1nnnc1CN(Cc1ccc(OC)cc1)Cc1cc2cc(C)cc(C)c2[nH]c1=O	35µM*	0%	7%[38.3 µM]	-14%[46.1 µM]	5%	-2%
S=C(NCCCN1CCOCC1)Nc1ccc(Nc2ccccc2)cc1	-25%	1%	0%	-5%	-8%	-5%
COc1ccc(/C=N/NC(=O)C(=O)/C=C2\NC3(CCCC3)Cc3ccccc32)cc1	9%	-1%	12%	-39%	-9%	-6%
Cc1ccc(C=Nc2ccc(N(C)C)cc2)o1	?	-5%	18%[38.3 µM]	?	13µM*	-4%
Cc1cc(Br)cc(C)c1OCCCCN(C)C	79µM*	0%	19%[38.3 µM]	9%[46.1 µM]	?	-9%
CCOc1ccc(NC(=O)c2ccc3[nH]c(C)cc(=O)c3c2)cc1	.	7%	.	.	.	1%
CC(=O)c1cc2cc(O)ccc2o1	4%	0%	11µM*	-11%[46.1 µM]	?	?
CCN(CC)CCC(c1ccc(N(C)C)cc1)c1c(OC)cc(OC)c2c(-c3ccccc3)cc(=O)oc12 (stereo unspecified)	56µM*	8%	.	-34%	-1%	1%
Cc1ccc(-c2noc(CCC(=O)N(C)c3ccccc3C)n2)cc1	50µM*	1%	6%[38.3 µM]	-27%[46.1 µM]	-11%	-5%
CCN(CC)c1ccc(N=Cc2c(C)[nH]c3ccccc23)cc1	50µM*	0%	12%	-39%	0.79µM*	-10%
COc1ccc2c(c1)C(c1ccccc1C)CC(=O)O2 (stereo unspecified)	-9%	-2%[96.6 µM]	18%	.	.	-17%[88.6 µM]
O=C(Cn1ncn2c(cc3cc(F)ccc32)c1=O)NC1CCCCC1	.	1%	.	.	.	-4%
Cc1oc(-c2ccccc2Cl)nc1CN1CCCCC1c1cccnc1 (stereo unspecified)	2%	2%	0%	18%	22µM*	18%
